Hit rate of the full screen: of about 5,500 compounds, about 2,000 (36%) were called active. Another 18% or so got no clear call; they are omitted. No stated cut-off is given here; in the data, active means normalized growth mostly below about 0.91 (no sharp cut-off); inconclusive means no clear call, values can overlap the other calls; inactive means mostly above about 0.92. This is one part of the list.
Test: chemical genetic growth profiling, strain panel (AID 1159580);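 further: tested at 20 µM; growth read once vehicle control cultures reached saturation at 30 °C; 1 = growth at the plate median or of vehicle wells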
Settings: growth OD

Measured: normalized growth

Oc1ccc(Cl)cc1Cc1cc(Cl)ccc1O
active: S. cerevisiae deletion strains, locus YJR075W, strain HOC1, stronger effect = lower value 0.0746 | S. cerevisiae deletion strains, locus YKL009W, strain mrt4, stronger effect = lower value 0.092 | S. cerevisiae deletion strains, locus YKL068W, stronger effect = lower value 0.101 | S. cerevisiae deletion strains, locus YKL085W, strain MDH1 (second series), stronger effect = lower value 0.0549 | S. cerevisiae deletion strains, locus YKL085W, strain MDH1, stronger effect = lower value 0.0549 | S. cerevisiae deletion strains, locus YKL160W, strain elf1, stronger effect = lower value 0.0693 | S. cerevisiae deletion strains, locus YKL190W, strain CNB1, stronger effect = lower value 0.0512 | S. cerevisiae deletion strains, locus YKR001C, strain vps1, stronger effect = lower value 0.0604 | S. cerevisiae deletion strains, locus YKR026C, strain gcn3, stronger effect = lower value 0.13 | S. cerevisiae deletion strains, locus YKR091W, strain srl3, stronger effect = lower value 0.0642 | S. cerevisiae deletion strains, locus YLL001W, strain dnm1, stronger effect = lower value 0.113 | S. cerevisiae deletion strains, locus YLL026W, stronger effect = lower value 0.0579 | S. cerevisiae deletion strains, locus YLL041C, strain sdh2, stronger effect = lower value 0.0645 | S. cerevisiae deletion strains, locus YLR027C, strain aat2, stronger effect = lower value 0.0566 | S. cerevisiae deletion strains, locus YLR039C, strain RIC1, stronger effect = lower value 0.0807 | S. cerevisiae deletion strains, locus YLR058C, strain SHM2, stronger effect = lower value 0.0611 | S. cerevisiae deletion strains, locus YLR102C, strain apc9, stronger effect = lower value 0.0602 | S. cerevisiae deletion strains, locus YLR113W, strain HOG1, stronger effect = lower value 0.165 | S. cerevisiae deletion strains, locus YLR221C, strain rsa3, stronger effect = lower value 0.0636 | S. cerevisiae deletion strains, locus YLR258W, strain gsy2, stronger effect = lower value 0.0643 | S. cerevisiae deletion strains, locus YLR262C, strain YPT6 (second series), stronger effect = lower value 0.0751 | S. cerevisiae deletion strains, locus YLR262C, strain YPT6, stronger effect = lower value 0.101 | S. cerevisiae deletion strains, locus YLR268W, strain sec22, stronger effect = lower value 0.0687 | S. cerevisiae deletion strains, locus YLR320W, strain mms22, stronger effect = lower value 0.0873 | S. cerevisiae deletion strains, locus YLR330W, strain CHS5, stronger effect = lower value 0.0555 | S. cerevisiae deletion strains, locus YLR342W, strain FKS1 (second series), stronger effect = lower value 0.0854 | S. cerevisiae deletion strains, locus YLR342W, strain FKS1, stronger effect = lower value 0.0648 | S. cerevisiae deletion strains, locus YLR357W, strain rsc2, stronger effect = lower value 0.273 | S. cerevisiae deletion strains, locus YLR370C, strain arc18, stronger effect = lower value 0.108 | S. cerevisiae deletion strains, locus YLR371W, strain rom2, stronger effect = lower value 0.0629 | S. cerevisiae deletion strains, locus YLR384C, strain iki3, stronger effect = lower value 0.118 | S. cerevisiae deletion strains, locus YLR418C, strain cdc73, stronger effect = lower value 0.098 | S. cerevisiae deletion strains, locus YML016C, strain PPZ1, stronger effect = lower value 0.0858 | S. cerevisiae deletion strains, locus YML032C, strain rad52, stronger effect = lower value 0.0693 | S. cerevisiae deletion strains, locus YML120C, strain ndi1, stronger effect = lower value 0.0588 | S. cerevisiae deletion strains, locus YML124C, strain tub3, stronger effect = lower value 0.0644 | S. cerevisiae deletion strains, locus YMR058W, strain fet3, stronger effect = lower value 0.131 | S. cerevisiae deletion strains, locus YMR078C, strain ctf18, stronger effect = lower value 0.071 | S. cerevisiae deletion strains, locus YMR125W, strain sto1, stronger effect = lower value 0.0949 | S. cerevisiae deletion strains, locus YMR129W, stronger effect = lower value 0.0627 | S. cerevisiae deletion strains, locus YMR205C, strain PFK2, stronger effect = lower value 0.102 | S. cerevisiae deletion strains, locus YMR223W, strain ubp8, stronger effect = lower value 0.066 | S. cerevisiae deletion strains, locus YMR231W, strain pep5, stronger effect = lower value 0.085 | S. cerevisiae deletion strains, locus YMR263W, strain SAP30, stronger effect = lower value 0.0643 | S. cerevisiae deletion strains, locus YMR307W, strain GAS1, stronger effect = lower value 0.145 | S. cerevisiae deletion strains, locus YNL067W, strain RPL9B, stronger effect = lower value 0.0779 | S. cerevisiae deletion strains, locus YNL071W, strain lat1, stronger effect = lower value 0.0636 | S. cerevisiae deletion strains, locus YNL128W, strain TEP1, stronger effect = lower value 0.0892 | S. cerevisiae deletion strains, locus YNL153C, strain GIM3, stronger effect = lower value 0.0714 | S. cerevisiae deletion strains, locus YNL183C, strain NPR1, stronger effect = lower value -0.00267 | S. cerevisiae deletion strains, locus YNL209W, strain ssb2, stronger effect = lower value 0.0857 | S. cerevisiae deletion strains, locus YNL233W, strain BNI4, stronger effect = lower value 0.056 | S. cerevisiae deletion strains, locus YNL248C, strain rpa49, stronger effect = lower value 0.109 | S. cerevisiae deletion strains, locus YNL250W, strain rad50, stronger effect = lower value 0.0758 | S. cerevisiae deletion strains, locus YNL271C, strain bni1, stronger effect = lower value 0.0676 | S. cerevisiae deletion strains, locus YNL298W, strain CLA4, stronger effect = lower value 0.0642 | S. cerevisiae deletion strains, locus YNL307C, strain MCK1, stronger effect = lower value 0.0664 | S. cerevisiae deletion strains, locus YNL322C, strain KRE1 (second series), stronger effect = lower value 0.0828 | S. cerevisiae deletion strains, locus YNL322C, strain KRE1, stronger effect = lower value 0.0618 | S. cerevisiae deletion strains, locus YNR049C, strain mso1, stronger effect = lower value 0.109 | S. cerevisiae deletion strains, locus YNR052C, strain pop2, stronger effect = lower value 0.0645 | S. cerevisiae deletion strains, locus YOL006C, strain TOP1, stronger effect = lower value 0.0992 | S. cerevisiae deletion strains, locus YOL012C, strain htz1 0.176 | S. cerevisiae deletion strains, locus YOL147C, strain pex11, stronger effect = lower value 0.0563 | S. cerevisiae deletion strains, locus YOR001W, strain rrp6, stronger effect = lower value 0.0685 | S. cerevisiae deletion strains, locus YOR061W, strain CKA2, stronger effect = lower value 0.0631 | S. cerevisiae deletion strains, locus YOR069W, strain VPS5, stronger effect = lower value 0.0593 | S. cerevisiae deletion strains, locus YOR070C, strain gyp1, stronger effect = lower value 0.0618 | S. cerevisiae deletion strains, locus YOR080W, strain dia2, stronger effect = lower value 0.0748 | S. cerevisiae deletion strains, locus YOR083W, strain WHI5, stronger effect = lower value 0.0694 | S. cerevisiae deletion strains, locus YOR106W, strain vam3, stronger effect = lower value 0.0658 | S. cerevisiae deletion strains, locus YOR136W, strain idh2, stronger effect = lower value 0.0708 | S. cerevisiae deletion strains, locus YOR144C, strain elg1, stronger effect = lower value 0.0576 | S. cerevisiae deletion strains, locus YOR184W, strain ser1, stronger effect = lower value 0.0699 | S. cerevisiae deletion strains, locus YOR231W, strain MKK1, stronger effect = lower value 0.123 | S. cerevisiae deletion strains, locus YOR265W, strain rbl2, stronger effect = lower value 0.0619 | S. cerevisiae deletion strains, locus YOR270C, strain vph1, stronger effect = lower value 0.101 | S. cerevisiae deletion strains, locus YOR290C, strain snf2, stronger effect = lower value 0.0874 | S. cerevisiae deletion strains, locus YOR316C, strain cot1, stronger effect = lower value 0.0588 | S. cerevisiae deletion strains, locus YPL051W, strain arl3, stronger effect = lower value 0.0629 | S. cerevisiae deletion strains, locus YPL055C, strain LGE1, stronger effect = lower value 0.0724 | S. cerevisiae deletion strains, locus YPL078C, strain atp4, stronger effect = lower value 0.0851 | S. cerevisiae deletion strains, locus YPL106C, strain sse1, stronger effect = lower value 0.107 | S. cerevisiae deletion strains, locus YPL240C, strain hsp82, stronger effect = lower value 0.0585 | S. cerevisiae deletion strains, locus YPL241C, strain CIN2, stronger effect = lower value 0.0663 | S. cerevisiae deletion strains, locus YPL256C, strain CLN2, stronger effect = lower value 0.114 | S. cerevisiae deletion strains, locus YPR119W, strain clb2, stronger effect = lower value 0.0612 | S. cerevisiae deletion strains, locus YPR141C, strain kar3, stronger effect = lower value 0.0922 | S. cerevisiae deletion strains, locus YPR163C, strain tif3, stronger effect = lower value 0.07 | S. cerevisiae deletion strains, locus YPR167C, strain met16, stronger effect = lower value 0.0608 | S. cerevisiae deletion strains, strain wtn01, stronger effect = lower value 0.065 | S. cerevisiae strains, strain wild type, stronger effect = lower value 0.051

Reference: PubChem BioAssay AID1159580 (chemical genetic matrix, 2015)
